Screening data deposited in PubChem BioAssay by several laboratories.
LANA-H2B inh – blocks KSHV LANA binding to histone H2A/H2B; inhibition, % (no concentration beside the values); cell-free LANA-H2A/H2B peptide, fluorescence polarization; 320,000 compounds, 0.6% hits; Q9QR71; in the data active means inhibition mostly above about 10%, no sharp cut-off; inactive means mostly below about 6.7%
LANA DNA inh – inhibitors of KSHV LANA C-terminal domain DNA binding | MBP-C-LANA/FAM-LBS DNA binding, fluorescence polarization | 340,000 compounds, 0.078% hits | inhibition, % at 9 µM | AID 504423;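 active means highest replicate inhibition at or above 60% at 9 µM, even if other replicates fall short; inactive means all replicates below 60% inhibition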;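 further: 0% = neutral control wells and 100% = 4 µM acridine orange control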
RTF Ca sens act – cardiac RTF calcium sensitization; P19429+P45379; IANBD-labeled TnC RTF fluorescence at EC20 calcium; 0% EC20 calcium, 100% full calcium; activation, % at 7.2 µM; 340,000 compounds, 0.24% hits; AID 493008;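 active means activation above the mean over all tested compounds plus 3 SD, cut at about 30% in these data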;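 further: rise in fluorescence read as greater calcium sensitivity of cardiac thin filaments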
RTF Ca sens inh – cardiac RTF calcium desensitization | IANBD-labeled cardiac RTF, Ca2+ fluorescence | 340,000 compounds, 0.12% hits | P19429+P45379 | inhibition, % at 7.15 µM;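 active means inhibition above the mean inhibition of all tested compounds plus 3 SD, cut at about 17% in these data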;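 further: assay run at fixed EC70 calcium of 1.6 mM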
Keap1-Nrf2 PPI – Keap1-Nrf2 (human) interaction inhibition; 340,000 compounds, 0.15% hits; Keap1 Kelch-Nrf2 peptide fluorescence polarization, 1536-well; AID 504523; Q14145; inhibition, % at 9.4 µM; in the data active means inhibition above about 12%;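 further: human Keap1 Kelch domain with fluorescein labeled Nrf2 9mer peptide probe; 0% = neutral control wells and 100% = peptide positive control; higher means more block of Keap1 binding to Nrf2 peptide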
Keap1 TSA – Keap1 (human) Kelch domain binding | Keap1 Kelch thermal shift, delta Tm; hits give high values | shares compounds with Keap1-Nrf2 PPI | 400 compounds, 8% hits | max delta Tm, degrees C; in the data active means max delta Tm above about 0.48 degrees C
Dye-only ctr – counter-screen for Keap1 thermal shift hits: dye-only artifacts | AID 651858 | delta Tm, degrees C (test concentration not listed) | shares compounds with Keap1-Nrf2 PPI | Sypro Orange dye-only thermal melt, no protein, delta Tm; top dose 26 µM | 140 tested, under 10 active;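 active means at highest dose tested, delta Tm positive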
An asterisk follows results filed as active; nt = not tested or not shown. Most compounds without a hit are left out; they make up all but 0.98% or so of the library.

SMILES	LANA-H2B inh	LANA DNA inh	RTF Ca sens act	RTF Ca sens inh	Keap1-Nrf2 PPI	Keap1 TSA	others
COc1ccc(C2=CC(c3ccco3)n3ncnc3N2)cc1 (configuration not stated)	nt	40	83*	-98	20*	-0.16	Dye-only ctr=-28
COc1cccc(N2C(=O)C3NN=C(C(=O)CN4C(=O)c5ccccc5C4=O)C3C2=O)c1 (configuration not stated)	0	nt	nt	nt	nt	nt
O=C(O)Cn1c(=O)c2c3c(sc2n(Cc2ccc(Cl)cc2Cl)c1=O)CCCC3	0	-1	2	-9	2	nt
CC(=O)c1cc(F)ccc1OCC(=O)Nc1ccc2c(c1)OCO2	-3	0	5	1	-2	nt
CCOc1ccccc1C=C1SC(=S)NC1=O	nt	5	8	-3	37*	0.06
COc1ccc(NC(=O)NS(=O)(=O)c2ccc(C)cc2)cn1	68*	104*	348*	-491	77*	-0.13
NC(=O)C1CCN(C2=C(Cl)C(=O)c3ccccc3C2=O)CC1	8	-1	-3	0	14*	0.14
COc1ccc(NC(=S)N2CCN(Cc3ccc(C)cc3)CC2)cc1	-1	-1	0	6	26*	-0.07	Dye-only ctr=-30
Cc1nn(C)c(Cl)c1CN1CCN(C2CCCC2)C(CCO)C1 (configuration not stated)	1	0	-2	14	5	nt
COC(=O)c1ccccc1NC1=C/C(=N\S(=O)(=O)c2ccc(C(=O)O)cc2)c2ccccc2C1=O	13	10	-3	-12	14*	1.4*	Dye-only ctr=8.1*
O=C1CCn2c1c(O)c1ccccc1c2=O	nt	31	11	-9	19*	-0.07	Dye-only ctr=-31
CN1C(=O)c2cccc3c(S(N)(=O)=O)ccc1c23	4	19	5	-2	29*	-0.09
O=C(Cc1ccccc1Cl)NCc1cccnc1	0	-1	-3	-6	3	nt
CCCCC1OC23CCCCC2C(C#N)(C#N)C1(C#N)C(=N)O3 (configuration not stated)	6	45	46*	-32	24*	-0.15	Dye-only ctr=-29
CC(=O)OC/C=C(\C)CCC=C(C)C	-2	-1	3	2	-4	nt
CCC(Sc1nc(C)cc(=O)[nH]1)C(=O)Nc1nnc(C)s1 (configuration not stated)	1	14	-4	3	1	nt
COc1ccc(-n2nc(C(=O)NCC(=O)NCCC3=CCCCC3)c3ccccc3c2=O)cc1OC	2	0	3	-6	4	nt
CN1/C(=C/C=C(/C#N)C(N)=O)C(C)(C)c2ccccc21	-13	11	9	-4	-15	nt
Cn1c(SCC(=O)c2cc(Cl)c(Cl)s2)nnc1-c1ccco1	4	19	nt	nt	32*	-0.2
O=C(Nc1nnc(CCc2ccccc2)s1)c1cccc(F)c1	1	-4	8	-4	3	nt
Cc1c(Cc2ccccc2)c(=O)oc2c(O)c(O)ccc12	nt	0	nt	nt	-3	nt
c1ccc(-n2ncc3c(NCC4CCCO4)ncnc32)cc1 (configuration not stated)	5	6	2	-11	12*	-0.19
CCCCCCOC(=O)C(C#N)c1nc2ccccc2nc1N1CCOCC1 (configuration not stated)	-1	17	2	-2	20*	-0.12
COc1cc(NC(=O)CSc2nc3cc(C)ccc3cc2C)c(C(=O)O)cc1OC	1	10	1	0	16*	-0.12	Dye-only ctr=-21
CN(C)c1ccc2cc(S(=O)(=O)O)cc(O)c2c1	nt	54	7	-3	12*	1.3
SMILES	LANA-H2B inh	LANA DNA inh	RTF Ca sens act	RTF Ca sens inh	Keap1-Nrf2 PPI	Keap1 TSA	others
Cn1c(-c2ccc(Cl)nc2)nc2cc(Cl)ccc21	3	-1	-4	-2	-2	nt
COc1ccccc1-c1nnc(SCC(=O)Nc2oc(C)c3c(C)n[nH]c(=O)c23)n1C	-7	-1	9	-2	-5	nt
O=C(N/N=C/C=C/c1ccccc1)c1ccccn1	-1	0	-4	4	0	nt
Clc1ccc(C2=CC(c3ccco3)n3ncnc3N2)cc1 (configuration not stated)	7	48	217*	-205	28*	-0.02	Dye-only ctr=-34
Cc1ccc(NC(=O)CN2C(=O)NC3(CCCCCC3)C2=O)cc1Cl	5	-1	0	-13	20*	-0.03
O=C(CCNC(=O)c1ccc([N+](=O)[O-])cc1)Nc1cccc(S(=O)(=O)N2CCOCC2)c1	-4	-1	2	-1	2	nt
CN1C(=O)NC(c2ccccc2[N+](=O)[O-])C2=C1CCCC2=O (configuration not stated)	18	46	38*	-64	29*	0.01	Dye-only ctr=-34
COc1ccc2c(c1)CC/C(=C\C=C\c1ccccc1OC)C2=O	2	0	8	4	-2	nt
C#CCSc1nnc(-c2ccc([N+](=O)[O-])cc2)o1	6	0	-5	6	1	nt
Cc1nnsc1C(=O)N1CCN(c2ccc(F)cc2)CC1	0	11	2	5	14*	-0.15
N#CCCN(CCC#N)C(=O)C1c2ccccc2Oc2ccccc21	114*	95*	12	-22	64*	-0.18	Dye-only ctr=-32
CCN1CCN(S(=O)(=O)c2ccc(Cl)c(C(=O)NC3CCC(C)CC3)c2)CC1 (configuration not stated)	2	13	-1	-2	29*	-0.09	Dye-only ctr=-25
CCCCC1OC23CCCCC2C(C#N)(C(=N)O3)C1(C#N)C#N (configuration not stated)	-4	42	23	-38	20*	-0.15
O=Nc1c(O)ccc2cc(S(=O)(=O)O)ccc12	nt	5	-1	-4	5	nt
COC(=O)[C@H](Cc1ccccc1)NS(=O)(=O)c1ccc(F)cc1Br	nt	-1	-4	-1	0	nt
CCOC(=O)c1c(C)oc2cc(Cl)c(O)c(CN(C)C)c12	2	-1	-1	-7	-3	nt
CC(C)NC(=O)N(C)C[C@H]1Oc2ccc(NS(=O)(=O)c3cn(C)cn3)cc2C(=O)N([C@H](C)CO)C[C@@H]1C	3	22	-5	0	29*	-0.11
COc1ccc(Cl)cc1NC(=O)C1CC(=O)N(C2CCCCC2)C1 (configuration not stated)	3	0	6	1	-9	nt
CC(=O)c1ccccc1NC(=O)COC(=O)c1cc[n+]([O-])cc1	2	-1	10	7	8	nt
COc1ccc(Cn2c(C)nc3c(c(=O)c4ccccc4n3C)c2=O)cc1	3	-2	-3	-5	1	nt
